# Source: PubChem BioAssay (NCATS)
# Records with an inconclusive call do not appear. A call without a number means that no potency is given here. Where a structure was tested more than once in an assay, its records may differ in their call. Calls of active or inactive are those of the source. Unless noted, the call rests on the fitted dose curve; in most records, active means well fitted curve in the direction sought with a large enough effect; inconclusive means small, poorly fitted or top-dose-only effect, or another doubt; inactive means no such curve, though single readings can be large; an effect the other way counts as inactive or inconclusive.
# Key:
# [1] = biological target: Cytochrome P450 3A4 (Homo sapiens) (UniProt P08684); assay: qHTS Assay for Activators of Cytochrome P450 3A4 (AID 885); further: nearly all actives have a fitted effect of over 65% in size
# Chain of Cytochrome P450 3A4 (Homo sapiens) (P08684 whole entry, looked up): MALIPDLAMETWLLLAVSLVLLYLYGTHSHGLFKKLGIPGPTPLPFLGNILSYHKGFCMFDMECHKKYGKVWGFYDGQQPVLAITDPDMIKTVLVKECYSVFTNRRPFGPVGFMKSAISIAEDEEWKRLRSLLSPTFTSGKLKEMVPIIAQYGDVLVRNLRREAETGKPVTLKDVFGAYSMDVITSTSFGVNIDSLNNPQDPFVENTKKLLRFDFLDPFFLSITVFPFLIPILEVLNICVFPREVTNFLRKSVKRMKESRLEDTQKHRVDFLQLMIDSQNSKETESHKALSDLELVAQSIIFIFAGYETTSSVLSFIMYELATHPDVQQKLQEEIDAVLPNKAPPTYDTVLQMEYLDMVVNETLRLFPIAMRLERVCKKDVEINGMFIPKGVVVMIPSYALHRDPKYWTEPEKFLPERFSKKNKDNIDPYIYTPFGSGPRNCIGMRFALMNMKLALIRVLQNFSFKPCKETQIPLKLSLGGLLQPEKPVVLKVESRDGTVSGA
# How it was run: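 CYP3A4 activity: Luciferin-PPXE O-dealkylation, 25uM substrate, 200mM KPO4, RT throughout. Read-out is luciferase luminescence; higher values reflect activation.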
# [2] = biological target: Cytochrome P450 2D6 (Homo sapiens) (UniProt P10635); assay: qHTS Assay for Inhibitors and Substrates of Cytochrome P450 2D6 (AID 891); further: potency means the concentration at half of the fitted maximal effect; nearly all actives have a fitted effect of over 60% in size
# Chain of Cytochrome P450 2D6 (Homo sapiens) (P10635 whole entry, looked up): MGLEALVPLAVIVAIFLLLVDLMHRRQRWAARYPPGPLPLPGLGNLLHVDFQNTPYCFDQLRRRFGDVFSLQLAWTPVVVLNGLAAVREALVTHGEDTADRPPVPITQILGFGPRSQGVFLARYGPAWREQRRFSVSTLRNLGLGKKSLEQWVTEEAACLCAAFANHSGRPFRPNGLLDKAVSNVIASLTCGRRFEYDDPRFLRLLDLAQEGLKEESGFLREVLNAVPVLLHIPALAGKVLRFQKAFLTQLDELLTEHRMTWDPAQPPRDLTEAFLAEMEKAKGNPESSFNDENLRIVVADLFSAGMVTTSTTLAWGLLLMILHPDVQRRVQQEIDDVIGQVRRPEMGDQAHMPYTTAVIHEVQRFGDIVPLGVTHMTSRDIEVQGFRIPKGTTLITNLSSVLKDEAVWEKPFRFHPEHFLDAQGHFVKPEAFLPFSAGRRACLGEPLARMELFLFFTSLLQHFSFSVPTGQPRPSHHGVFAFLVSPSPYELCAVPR
# How it was run: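 Luminescent read-out of luciferin formed by 5 nM human CYP2D6 demethylating 30 uM Luciferin-ME EGE (Km level) over 60 min at room temperature after NADPH regeneration addition. Data normalized to full inhibition by 1.43 uM quinidine.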
# [3] = AP1 Signaling Pathway (AID 357; active means well fitted curve in either direction with a large enough effect, not every such curve was filed as active); conditions: ME-180 AP-1-bla reporter, EGF-induced, beta-lactamase ratio, 5 h; at 38 µM (top of the series)
# How it was run: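 In this screen, ME-180 cells in Opti-MEM with 0.5% dialyzed FBS received EC50 EGF and compound titrations for 5 h. AP-1 reporter beta-lactamase was detected via CCF4 ratio, giving AC50 for positive and negative modulators.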
# [4] = NFAT Signaling Pathway (AID 444; active means well fitted curve in either direction with a large enough effect, not every such curve was filed as active;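 further: carbachol stimulus at about its EC50 of 1 µM final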); conditions: Jurkat NFAT-bla M1, carbachol, beta-lactamase ratio, 5 h; at 38 µM (top of the series)
# How it was run: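 Jurkat cells carrying an NFAT-driven β-lactamase reporter and co-transfected muscarinic M1 receptor were treated with compound plus carbachol (1 uM final, an EC50 level) for 5 h at 37 °C. CCF4 loading followed for 1 h at RT; 460/530 nm ratio gave %activity.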
# [5] = Stat Signaling Pathway (AID 446; active means well fitted curve in either direction with a large enough effect, not every such curve was filed as active;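 further: ME-180 cervical cancer cells given 40 pM IL-6 alongside compound; SIE-controlled beta-lactamase reporter measured as 460/530 nm FRET emission ratio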); conditions: ME-180 (cervical carcinoma) SIE beta-lactamase reporter, IL-6 stimulated, 5 h; at 38 µM (top of the series)
# How it was run: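 Compound effects on IL-6-induced STAT reporter activity were measured in ME-180 cells. After overnight culture, cells were co-treated with 40 pM IL-6 for 5 hrs before beta-lactamase substrate loading at room temperature.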
# [6] = biological target: Guanine nucleotide-binding protein G(i) subunit alpha-1 (Homo sapiens) (UniProt P63096); assay: qHTS Assay for Inhibitors of RGS12 GoLoco Motif Activity (Green Fluorophore) (AID 879);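 further: negative values mean loss of peptide binding seen as reduced polarization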
# Chain of Guanine nucleotide-binding protein G(i) subunit alpha-1 (Homo sapiens) (P63096 whole entry, looked up): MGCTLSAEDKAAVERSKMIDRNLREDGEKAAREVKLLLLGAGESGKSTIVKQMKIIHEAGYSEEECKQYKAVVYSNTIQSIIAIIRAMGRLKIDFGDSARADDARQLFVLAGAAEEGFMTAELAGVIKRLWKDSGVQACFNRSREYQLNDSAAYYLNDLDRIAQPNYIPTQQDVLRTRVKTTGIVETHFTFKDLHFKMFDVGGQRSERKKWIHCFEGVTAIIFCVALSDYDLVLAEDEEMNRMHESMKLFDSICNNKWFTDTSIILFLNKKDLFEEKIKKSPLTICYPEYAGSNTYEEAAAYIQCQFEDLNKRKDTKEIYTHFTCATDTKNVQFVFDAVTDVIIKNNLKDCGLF
# How it was run: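 A drop in FITC polarization marked displacement of the FITC-tagged RGS12 GoLoco peptide (10 nM) from Gαi1 (50 nM). Compounds were incubated 10 min at room temperature in Tris pH 7.5 buffer containing 150 mM NaCl, 0.1 mM GDP and 0.05% NP40; unlabeled peptide titration served as control.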
# [7] = biological target: Muscarinic acetylcholine receptor M1 (Rattus norvegicus) (UniProt P08482); assay: qHTS Assay for Antagonists of Acetylcholine Muscarinic M1 Receptor: Measurement of IP-One Response (AID 944); further: nearly all actives have a fitted effect of over 75% in size
# Chain of Muscarinic acetylcholine receptor M1 (Rattus norvegicus) (P08482 whole entry, looked up): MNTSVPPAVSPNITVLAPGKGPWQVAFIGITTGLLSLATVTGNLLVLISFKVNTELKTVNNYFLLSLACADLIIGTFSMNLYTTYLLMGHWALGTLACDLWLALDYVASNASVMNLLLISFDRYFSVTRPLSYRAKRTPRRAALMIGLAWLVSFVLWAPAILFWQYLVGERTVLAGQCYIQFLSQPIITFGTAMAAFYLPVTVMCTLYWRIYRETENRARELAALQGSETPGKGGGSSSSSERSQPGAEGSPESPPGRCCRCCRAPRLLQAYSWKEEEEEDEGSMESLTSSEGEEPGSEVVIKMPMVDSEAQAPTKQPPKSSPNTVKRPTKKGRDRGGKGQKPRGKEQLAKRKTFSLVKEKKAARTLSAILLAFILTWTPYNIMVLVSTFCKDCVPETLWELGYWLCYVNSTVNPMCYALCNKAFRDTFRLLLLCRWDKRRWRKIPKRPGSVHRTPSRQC
# How it was run: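 Antagonist mode with rat M1 receptor transfected into CHO cells. Compound is added first for 10 min, carbachol at its EC80 follows for 30 min, and lysis reagents then allow TR-FRET detection of accumulated IP1.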
# [8] = biological target: Pyruvate kinase (Leishmania mexicana) (UniProt Q27686); assay: qHTS Validation Assay for Inhibitors of Leishmania Mexicana Pyruvate Kinase (AID 945)
# Chain of Pyruvate kinase (Leishmania mexicana) (Q27686 2-499 E452W): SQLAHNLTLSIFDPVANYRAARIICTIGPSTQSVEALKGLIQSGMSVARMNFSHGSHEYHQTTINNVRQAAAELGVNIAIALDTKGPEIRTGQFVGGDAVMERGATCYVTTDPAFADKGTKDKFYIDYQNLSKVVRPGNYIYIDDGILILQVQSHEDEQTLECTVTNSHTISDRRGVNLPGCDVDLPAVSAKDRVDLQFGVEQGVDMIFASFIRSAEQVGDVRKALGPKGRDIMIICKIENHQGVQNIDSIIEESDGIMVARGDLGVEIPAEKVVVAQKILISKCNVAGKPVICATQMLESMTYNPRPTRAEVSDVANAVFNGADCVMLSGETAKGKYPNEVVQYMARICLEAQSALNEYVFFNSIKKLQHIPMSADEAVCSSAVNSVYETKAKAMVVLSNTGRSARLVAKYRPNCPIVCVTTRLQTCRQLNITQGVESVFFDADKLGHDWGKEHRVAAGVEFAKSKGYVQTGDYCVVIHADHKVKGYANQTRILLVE
# How it was run: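 An endpoint luciferase assay: 0.2 nM LmPYK E451W turns over 0.5 mM PEP with 0.1 mM ADP for 1 h at room temperature, pH 7.2, before PKLight addition. Values are normalized to DMSO-only wells.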
# [9] = biological target: Pyruvate kinase PKM (Homo sapiens) (UniProt P14618); assay: qHTS Assay for Activators of Human Muscle Pyruvate Kinase (AID 954; active means well fitted curve in the direction sought with a large enough effect, not every such curve was filed as active)
# Chain of Pyruvate kinase PKM (Homo sapiens) (P14618 whole entry, looked up): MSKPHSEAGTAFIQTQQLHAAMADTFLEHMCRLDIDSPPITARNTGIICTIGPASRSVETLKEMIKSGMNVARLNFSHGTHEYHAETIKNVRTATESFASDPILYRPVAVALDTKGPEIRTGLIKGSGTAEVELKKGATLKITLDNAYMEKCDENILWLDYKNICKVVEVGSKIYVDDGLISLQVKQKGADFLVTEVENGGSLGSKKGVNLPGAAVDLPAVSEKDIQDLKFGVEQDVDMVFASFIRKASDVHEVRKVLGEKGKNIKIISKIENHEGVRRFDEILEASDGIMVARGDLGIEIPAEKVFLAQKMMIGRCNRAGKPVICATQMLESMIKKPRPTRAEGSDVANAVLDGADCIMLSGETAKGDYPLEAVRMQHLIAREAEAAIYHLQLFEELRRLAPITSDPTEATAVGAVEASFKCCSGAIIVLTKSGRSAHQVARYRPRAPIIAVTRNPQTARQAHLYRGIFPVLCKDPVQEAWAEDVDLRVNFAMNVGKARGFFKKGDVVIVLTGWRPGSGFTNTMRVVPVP
# How it was run: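 A coupled luminescent readout tracked ATP made from ADP by purified PKM2. Final conditions included 0.1 nM enzyme, PEP and ADP at 0.5 and 0.1 mM, pH 7.2 imidazole buffer with BSA, and a one-hour room-temperature reaction.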
# [10] = biological target: alpha-glucosidase (Oryza sativa, rice) (UniProt Q653V4); assay: Counterscreen for Glucocerebrosidase Inhibitors: qHTS Assay for Rice alpha-Glucosidase at pH 5.0 (AID 997)
# How it was run: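 Endpoint fluorogenic assay at pH 5.0: compounds (0.7 nM to 77 uM) titrated against 4 nM rice enzyme and 400 uM 4-MU-alpha-glucoside for 20 min at room temperature; NaOH/glycine stop, read ex 365/em 440 nm, Hill-fitted AC50.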
# [11] = biological target: Cytochrome P450 2C9 (Homo sapiens) (UniProt P11712); assay: qHTS Assay for Inhibitors and Substrates of Cytochrome P450 2C9 (AID 883); further: nearly all actives have a fitted effect of over 60% in size
# Chain of Cytochrome P450 2C9 (Homo sapiens) (P11712 whole entry, looked up): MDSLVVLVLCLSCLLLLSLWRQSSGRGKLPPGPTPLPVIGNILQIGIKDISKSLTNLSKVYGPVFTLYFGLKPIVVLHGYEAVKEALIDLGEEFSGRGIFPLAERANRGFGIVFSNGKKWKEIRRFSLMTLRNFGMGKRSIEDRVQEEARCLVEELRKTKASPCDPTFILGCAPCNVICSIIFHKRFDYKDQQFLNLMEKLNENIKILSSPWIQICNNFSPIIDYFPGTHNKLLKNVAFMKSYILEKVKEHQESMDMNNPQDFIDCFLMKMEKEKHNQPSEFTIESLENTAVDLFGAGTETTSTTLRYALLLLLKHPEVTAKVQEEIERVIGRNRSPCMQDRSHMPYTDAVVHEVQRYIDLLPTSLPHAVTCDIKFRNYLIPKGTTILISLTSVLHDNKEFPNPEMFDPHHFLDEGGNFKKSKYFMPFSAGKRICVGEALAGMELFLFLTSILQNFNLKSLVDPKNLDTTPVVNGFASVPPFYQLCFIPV
# How it was run: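 Human CYP2C9 (10nM) hydroxylated Luciferin-H (100uM, at its KM) to luciferin in 25mM KPO4. Compound was preincubated 10 min at 37C, then NADPH regeneration started a 60 min reaction at 37C. Luminescence was read after detection reagent, normalized to 57uM sulphaphenazole.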
# [12] = biological target: Cytochrome P450 3A4 (Homo sapiens) (UniProt P08684); assay: qHTS Assay for Inhibitors and Substrates of Cytochrome P450 3A4 (AID 884); further: nearly all actives have a fitted effect of over 50% in size
# How it was run: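 Luminescent readout of luciferin produced by CYP3A4 (20 nM) dealkylation of Luciferin-PPXE, 25 uM (its KM). NADPH-driven reaction ran 60 min at RT after 10 min compound preincubation; data scaled to 57 uM ketoconazole as 100% inhibition.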
# [13] = biological target: Ubiquitin carboxyl-terminal hydrolase 1 (Homo sapiens) (UniProt O94782); assay: Inhibitors of USP1/UAF1: Pilot qHTS (AID 504865);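 further: rhodamine fluorescence freed from ubiquitin-rhodamine substrate followed over time; top concentration of the series differs between compounds; nearly all actives have a fitted effect of over 35% in size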
# Chain of Ubiquitin carboxyl-terminal hydrolase 1 (Homo sapiens) (O94782 whole entry, looked up): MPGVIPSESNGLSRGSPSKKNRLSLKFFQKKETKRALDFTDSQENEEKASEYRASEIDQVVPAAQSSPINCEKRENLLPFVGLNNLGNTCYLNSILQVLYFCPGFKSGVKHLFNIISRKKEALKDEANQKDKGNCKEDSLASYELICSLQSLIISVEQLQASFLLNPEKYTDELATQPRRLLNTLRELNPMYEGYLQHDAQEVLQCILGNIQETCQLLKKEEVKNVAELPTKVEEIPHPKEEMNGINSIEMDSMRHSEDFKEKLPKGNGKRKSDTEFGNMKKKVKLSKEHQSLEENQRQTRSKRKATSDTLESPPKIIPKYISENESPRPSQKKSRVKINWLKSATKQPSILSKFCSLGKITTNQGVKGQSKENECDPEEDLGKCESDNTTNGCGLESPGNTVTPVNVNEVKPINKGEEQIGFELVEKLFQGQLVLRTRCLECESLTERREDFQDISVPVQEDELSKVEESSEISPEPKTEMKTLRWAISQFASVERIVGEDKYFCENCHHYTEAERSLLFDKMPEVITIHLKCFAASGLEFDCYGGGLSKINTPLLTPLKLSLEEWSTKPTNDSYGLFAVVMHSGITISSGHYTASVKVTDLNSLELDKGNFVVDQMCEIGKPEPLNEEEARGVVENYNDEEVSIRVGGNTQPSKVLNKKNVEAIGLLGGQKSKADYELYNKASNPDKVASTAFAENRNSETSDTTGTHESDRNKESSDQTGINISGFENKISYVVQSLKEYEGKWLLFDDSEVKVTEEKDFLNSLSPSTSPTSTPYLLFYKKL
# How it was run: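 USP1/UAF1 complex at 1 nM preincubated 15 min at room temperature with compound, then Ub-Rho substrate added at 150 nM final. Fluorescence (480/540 nm) read kinetically in 50 mM HEPES pH 7.8, 0.5 mM EDTA, 1 mM TCEP, 0.1 mg/ml BSA, 0.01% Tween-20.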
# [14] = Primary qHTS for inhibitors of nuclear receptor binding SET domain protein 2 (NSD2) in an isogenic RCH-ACV NSD2 p.E1099K mutant (9B) (AID 1645876); further: nearly all actives have a fitted effect of over 70% in size; further: potency means the concentration at half of the fitted maximal effect
# [15] = Primary qHTS for inhibitors of nuclear receptor binding SET domain protein 2 (NSD2) in an RCH-ACV wild type WT cells (2C) (AID 1645877); further: nearly all actives have a fitted effect of over 70% in size; further: potency means the concentration at half of the fitted maximal effect
# [16] = biological target: Glutathione peroxidase 1 (Homo sapiens) (UniProt P07203); assay: Primary qHTS Assay for Inhibitors of Recombinant Selenoprotein Glutathione Peroxidase 1 (GPX1) (AID 1845191); further: nearly all actives have a fitted effect of over 65% in size
# Chain of Glutathione peroxidase 1 (Homo sapiens) (P07203 whole entry, looked up): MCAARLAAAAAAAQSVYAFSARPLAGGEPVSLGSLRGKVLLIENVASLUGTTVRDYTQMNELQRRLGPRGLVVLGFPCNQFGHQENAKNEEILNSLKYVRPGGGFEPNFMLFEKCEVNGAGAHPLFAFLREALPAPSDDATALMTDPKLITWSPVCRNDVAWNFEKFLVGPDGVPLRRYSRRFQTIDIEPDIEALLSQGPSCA
# How it was run: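 GPX1 10 nM, GR 100 nM, GSH 1 mM, NADPH 0.5 mM, CHP 0.5 mM (final). 30-min cpd preincubation, RT. Ex340/Em450 read t=0, t=15 min.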
# [17] = qHTS drug screen for cell cycle checkpoint inhibitors in PARPi-resistant BRCA-mutant ovarian cancer cell lines. (AID 1963452; calls by dose curve); conditions: PEO1/OlaR viability, CellTiter-Glo luminescence, 96 h, stronger effect = lower value
# How it was run: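 PEO1, PEO4 and PEO1/OlaR ovarian cancer cells, 600 per well, exposed 96 h at 37C to a dilution series. Viability read by CellTiter-Glo luminescence, normalized to DMSO and empty wells; activity summarized as Z-AUC.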
# [18] = measured here: PEO1 parental Z-AUC
compound,measurement,setting,value
COc1ccc(Cl)cc1N=Nc1ncc[nH]1,Potency,[1],inactive
same,Potency,[2],2.51 µM (active)
C=CCN1CCc2cc(O)c(O)cc2[C@H](c2ccccc2)C1,"activity change, negative = inhibition",[3],-3.34% (inactive)
same,"activity change, negative = inhibition",[4],-18.1% (inactive)
same,"activity, negative = inhibition",[5],-21% (inactive)
same,outcome,[6],inactive
same,Potency,[2],0.398 µM (active)
same,Potency,[7],inactive
same,Potency,[8],inactive
same,outcome,[9],inactive
same,outcome,[10],inactive
CCCn1c(=O)[nH]c2nc(-c3ccc(S(=O)(=O)O)cc3)[nH]c2c1=O,Potency,[11],inactive
same,Potency,[12],inactive
same,Potency,[2],7.94 µM (active)
same,Potency,[13],inactive
CNC(=O)[C@H]1O[C@@H](n2cnc3c(NCc4cccc(I)c4)nc(Cl)nc32)[C@H](O)[C@@H]1O,Potency,[14],inactive
same,Potency,[15],inactive
same,Potency,[16],inactive
same,Z-AUC,[17],0.981 (inactive)
same,Z-AUC,[17]; [18],0.685
same,Z-AUC,[17]; measured here: PEO4 Z-AUC,0.71
Nc1ccn([C@H]2O[C@@H](CO)[C@H](O)[C@H]2O)c(=O)n1,Potency,[14],20.6 nM (active)
same,Potency,[15],16.4 nM (active)
CC(=O)[C@H]1CCC2C3CCC4=CC(=O)CC[C@]4(C)C3[C@H](O)C[C@@]21C (some centres undefined),Potency,[14],inactive
same,Potency,[15],inactive
same,Potency,[16],inactive
CC(=O)N(O)[C@@H]1c2cc(C#N)ccc2OC(C)(C)[C@H]1O,Potency,[12],inactive
N[C@@H](Cn1cc(I)c(=O)n(Cc2ccc(C(=O)O)cc2)c1=O)C(=O)O,Potency,[2],2.51 µM (active)
same,Potency,[13],inactive
N[C@@H](Cc1cc(CP(=O)(O)O)cc(-c2ccccc2Cl)c1)C(=O)O,Potency,[13],inactive
CN(c1ccc(NC(=O)Nc2ccc(OC(F)(F)F)cc2)cc1)c1ccnc(Nc2cccc(S(N)(=O)=O)c2)n1,Potency,[14],3660 nM (active)
same,Potency,[15],1030 nM (active)
same,Potency,[16],inactive
COc1ccc(-c2oc3ncnc(N)c3c2-c2ccc(NC(=O)Nc3cc(C(F)(F)F)ccc3F)cc2)cc1,Potency,[14],6.51 µM (active) and inactive
same,Potency,[15],10.3 µM (active) and inactive
same,Potency,[16],inactive
same,Z-AUC,[17],0.736 (inactive)
same,Z-AUC,[17]; [18],0.865
same,Z-AUC,[17]; measured here: PEO4 Z-AUC,0.712
